CHX counter = affects cycloheximide protein synthesis inhibition readout, counter-screen. max response, %. AID 2314. cell reporter, cycloheximide protein synthesis inhibition counterscreen. hit rate 12% among 300,000; in the data active means max response mostly above about 13%, no sharp cut-off; inactive means mostly below about 14%; further: read at 38.3 µM for the half of the compounds with a filed dose; 0% is about no effect
LmPK inhibitor = LmPK (Leishmania mexicana) enzyme inhibition; purified LmPK, Kinase-Glo ATP luminescence, 1 h; Potency, µM (titrated, usually from 57.5 µM), inactives show top-dose activity change, negative = inhibition, usual class: inhibitors; hit rate 0.37% among 290,000; AID 1721; further: potency means the concentration at half of the fitted maximal effect; on the % scale 0 is the no-effect control and ±100 the full control effect
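Screened at intermediate enzyme activity to detect both inhibitors and activators: LmPK at 0.1 nM, with a 0.5 nM enzyme column as activation reference. PEP 0.5 mM, ADP 0.1 mM; ATP detected by luminescence after 1 h.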
TbPYK inhibitor = blocks Trypanosoma brucei pyruvate kinase. AID 624173. hit rate 0.12% among 410,000. TbPYK enzyme, Kinase-Glo Plus ATP luminescence, 45 min. Potency, µM (top dose mostly 76.8 µM), for the others: at the highest dose activity, negative = inhibition, most hits filed as inhibitors; further: potency means the concentration at half of the fitted maximal effect; on the % scale 0 is the no-effect control and ±100 the full control effect; nearly all actives have a fitted effect of over 50% in size
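Assay buffer: 50 mM TEA pH 7.2, 100 mM KCl, 10 mM MgCl2, 0.05% BSA, 0.01% Tween-20. Pyruvate kinase from T. brucei plus substrate met compound, then ADP (130 uM final). Luminescence was read post 45 min RT.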
FBPA Giardia inh = inhibitors of Giardia lamblia fructose-1,6-bisphosphate aldolase; AID 2451; purified Giardia FBPA; hit rate 0.71% among 290,000; A8B2U2; Potency, µM (doses to about 59.6 µM), without a hit: at the highest dose activity, negative = inhibition, most hits filed as inhibitors; further: potency means the concentration at half of the fitted maximal effect; on the % scale 0 is the no-effect control and ±100 the full control effect; nearly all actives have a fitted effect of over 55% in size
Target sequence (A8B2U2 whole entry, looked up): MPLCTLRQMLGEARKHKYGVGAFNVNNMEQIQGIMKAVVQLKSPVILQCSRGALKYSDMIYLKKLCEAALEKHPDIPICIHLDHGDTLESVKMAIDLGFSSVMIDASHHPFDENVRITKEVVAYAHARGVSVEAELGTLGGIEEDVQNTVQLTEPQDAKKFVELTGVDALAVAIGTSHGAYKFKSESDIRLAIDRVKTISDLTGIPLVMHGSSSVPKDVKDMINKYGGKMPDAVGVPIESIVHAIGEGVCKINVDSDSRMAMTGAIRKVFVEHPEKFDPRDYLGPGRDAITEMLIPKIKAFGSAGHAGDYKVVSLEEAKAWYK
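Giardia FBPA (40 nM reagent) was preincubated 10 min at RT with compound (up to 57.5 uM final), then substrate plus GAPDH/TPI/NAD/arsenate coupling system with diaphorase/resazurin was added; resorufin fluorescence (525/598 nm) was read after 20 min.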
Shiga inhibitor = Shiga toxin inhibition. Vero cells, Shiga toxin protein synthesis inhibition reporter. inhibition, % at 38.7 µM. hit rate 9.2% among 290,000. AID 2315; in the data active means inhibition mostly above about 28%, no sharp cut-off; inactive means mostly below about 43%; further: 0% is about no effect
Sm TGR inh = blocks Schistosoma mansoni thioredoxin glutathione reductase; purified TGR, DTNB reduction, TNB absorbance 405 nm; Q962Y6; AID 485364; hit rate 3% among 360,000; Potency, µM (titrated, usually from 114 µM), inactives show at the highest dose activity change, negative = inhibition, hits mostly inhibitors; further: potency means the concentration at half of the fitted maximal effect; on the % scale 0 is the no-effect control and ±100 the full control effect; nearly all actives have a fitted effect of over 60% in size
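Kinetic colorimetric format: TGR-catalysed, NADPH-driven DTNB reduction monitored via TNB absorbance. Enzyme dispensed at 20 nM; compound exposure 15 min at room temperature before reaction start.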
* hit, by the source's call; ? = inconclusive; . = no result given; [ ] = another dose, or the depositor's remark. Only a selection was taken, and hits are over-represented in it overall. Unless noted, the call rests on the fitted dose curve; in most records, active means well fitted curve in the direction sought with a large enough effect; inconclusive means small, poorly fitted or top-dose-only effect, or another doubt; inactive means no such curve, though single readings can be large; an effect the other way counts as inactive or inconclusive.

SMILES | CHX counter | LmPK inhibitor | TbPYK inhibitor | FBPA Giardia inh | Shiga inhibitor | Sm TGR inh
Cc1cccc(-c2nsc(SCC(=O)NCC3CCCO3)n2)c1 (stereo not given) | 44* | 3% | -10% | 7% | 91* | 1%
Cc1nn(C)c(=O)n1-c1ccc(Oc2ccccc2)cc1 | 11* | -4% | 3% | 1% | -7 | -7%
OCCC1CN(Cc2c(O)ccc3ccccc23)CCN1CCc1ccccc1 (stereo not given) | 2 | 7% | -12% | 20µM* | 4 | 0.63µM*
CSc1ncc2[nH]c(C(O)c3ccccc3)nc2n1 (stereo not given) | . | . | -8% | . | . | .
COc1ccc(-c2cc(-c3ccccc3)n[nH]2)c(O)c1 | 32* | 1% | -4% | -1% | 82* | .
Cc1cc(C)n2nc(/C(C#N)=C/c3ccccn3)c(C#N)c2n1 | 25* | 7% | -1% | -9% | 27 | ?
Cc1nc2cnc(Oc3cccc(Cl)c3)nc2n(CCc2ccccc2)c1=O | . | . | 3% | -1% | . | .
Cc1cccc2nc(Cn3c(=O)n(-c4ccccc4)c(=O)c4c5c(sc43)CCC5)cc(=O)n12 | . | . | 2% | . | . | 8%
COc1ccc(NC(=O)C2Cc3ccccc3O/C2=N\O)cc1 (stereo not given) | 51* | 0% | -1% | 1% | 114* | 16%
COC(=O)c1ccc(NC(=S)NCC2CC2)cc1 | 63* | -6% | -6% | -1% | 97* | -33%[57.1 µM]
COc1cc(OC)c(NC(=O)CCCn2nc(C)c3sc4ccccc4c3c2=O)cc1Cl | . | . | -2% | . | . | -6%
Cc1cccc(OCCCn2c(CO)nc3ccccc32)c1 | 44* | 0% | 1% | -8% | 122* | 1%
Cc1ccc(-n2nnc(-c3nccs3)n2)cc1 | 1 | 14µM* | ? | 2% | -17 | -2%
COc1ccc(C)cc1NC(=O)N1CCN(c2nnc(C)c3c(C)n(-c4ccccc4)nc23)CC1 | . | . | -6% | . | . | 1%
O=C1CCCC(O)=C1C1C2=C(CCCC2=O)OC2=C1C(=O)CCC2 | 1 | -7% | 6% | 2% | 3 | -6%[57.1 µM]
Cc1cccc(-n2ncc3c(NCCOCCO)ncnc32)c1 | . | . | 1% | . | . | -1%
Cc1ccc(Nc2c(-c3ccc(N(C)C)cc3)nc3ccccn23)cc1 | . | . | -6% | . | . | 4%
O=C(/C=C\c1ccc(-c2cccc([N+](=O)[O-])c2)o1)N1CCOCC1 | 37* | -16% | -11% | -1% | 61* | -4%
CC(=O)c1ccc(NC(=O)N2CCCC(C(=O)c3ccc4c(c3)OCO4)C2)cc1 (stereo not given) | 16* | -6% | -7% | 2% | 53* | -17%
Cc1ccc(NC(=O)Nc2ccc(F)c(Cl)c2)cc1 | 30* | -2% | -11% | 1% | 82* | 4%
O=C(Nc1ccccc1)O/N=C/c1ccc(F)cc1 | 27* | -5% | 0% | -2% | 54* | 4%
Cc1ccc(O)c(C(=O)CC(=O)c2ccc(C(C)(C)C)cc2)c1 | 23* | 7% | 0% | 4% | . | 5%
CN(C)C(=O)c1cc(C(=O)c2ccc(F)cc2F)c[nH]1 | 16* | -2% | -5% | 0% | 102* | -1%
CN1CCN(c2ncnc3c2cnn3-c2ccc(Cl)cc2)CC1 | 42* | 4% | 1% | 3% | 66* | 2%
O=C(COC(=O)c1ccccc1NCc1ccco1)Nc1ccc2c(c1)OCO2 | 27* | -1% | -4% | 1% | 62* | 0%
SMILES | CHX counter | LmPK inhibitor | TbPYK inhibitor | FBPA Giardia inh | Shiga inhibitor | Sm TGR inh
Nc1nc(Nc2ccccc2)nc(NCc2ccco2)c1[N+](=O)[O-] | -2 | 1% | 1% | -5% | 0 | -12%
Cc1cc(NC(=O)c2ccccc2)cc(NC(=O)c2ccccc2)c1C | 1 | 1% | 0% | 5% | . | -5%
Cc1cc(Br)cc(/C=N/NC(=O)c2ccc3c(c2)OCO3)c1O | 17* | -3% | 1% | 9% | 26* | 0%
O=C1/C(=C/c2cccnc2)CC/C1=C\c1cccnc1 | 63* | 1%[11.5 µM] | -3% | 1% | 34 | -27%
CCOn1c(=O)c(-c2cccs2)[n+]([O-])c2ccccc21 | 15 | 4% | -10% | 1% | -4 | -28%
O=C(NCc1ccc(F)cc1)c1ccc(CSc2nc3ccncc3n2Cc2ccc(F)cc2)cc1 | . | . | 2% | . | . | -4%
Cc1ccc(NC(=O)C2C(=O)N(C)c3ccccc32)cc1 (stereo not given) | 19* | 5% | -5% | -28% | 42 | -3%
Cc1ccc(C)c(N2CCN(C(=O)c3c4c(nc5ccccc35)C(=O)N(C3CCCCC3)C4)CC2)c1 | . | . | -1% | . | . | -12%
CCN(CC)CCNC(=O)c1cc(-c2ccco2)nc2ccccc12 | 5 | 1% | -14% | -13% | 30 | -31%

Screens (PubChem BioAssay)
